The results in this text go back to ChEMBL document CHEMBL1961873, “Compounds: GSK PKIS; Assays: Nanosyn kinase panel” (2012).

The target in test [1] is MAP/microtubule affinity-regulating kinase 3 (Homo sapiens) (UniProt P27448). Particulars: at 1 µM.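 Also: reported values are averaged percent inhibition of MARK3.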
Test [2] has as its target T1, MAP/microtubule affinity-regulating kinase 4 (Homo sapiens) (UniProt Q96L34).
T1 sequence (whole entry): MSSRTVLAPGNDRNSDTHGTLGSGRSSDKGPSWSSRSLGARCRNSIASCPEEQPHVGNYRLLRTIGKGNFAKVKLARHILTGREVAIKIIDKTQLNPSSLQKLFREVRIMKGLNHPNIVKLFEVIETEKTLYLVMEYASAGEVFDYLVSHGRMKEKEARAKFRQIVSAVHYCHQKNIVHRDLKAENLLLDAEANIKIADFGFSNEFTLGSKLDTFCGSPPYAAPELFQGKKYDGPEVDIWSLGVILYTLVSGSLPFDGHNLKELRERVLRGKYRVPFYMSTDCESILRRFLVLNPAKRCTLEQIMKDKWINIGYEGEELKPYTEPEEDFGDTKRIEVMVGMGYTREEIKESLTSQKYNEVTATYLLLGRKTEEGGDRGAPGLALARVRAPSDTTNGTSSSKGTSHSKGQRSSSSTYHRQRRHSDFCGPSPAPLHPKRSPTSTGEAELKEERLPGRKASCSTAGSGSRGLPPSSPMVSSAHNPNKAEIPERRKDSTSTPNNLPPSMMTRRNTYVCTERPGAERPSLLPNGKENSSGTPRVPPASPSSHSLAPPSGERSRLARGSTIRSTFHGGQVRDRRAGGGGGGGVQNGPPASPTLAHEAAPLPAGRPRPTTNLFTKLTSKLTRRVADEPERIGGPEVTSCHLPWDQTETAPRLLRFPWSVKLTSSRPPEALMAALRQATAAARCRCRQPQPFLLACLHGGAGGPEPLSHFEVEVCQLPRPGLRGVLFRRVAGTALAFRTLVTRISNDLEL
As to conditions: at 0.1 µM.

In test [3] the target is T1, MAP/microtubule affinity-regulating kinase 4 (Homo sapiens). As to conditions: at 1 µM.
In test [4] the target is Maternal embryonic leucine zipper kinase (Homo sapiens) (UniProt Q14680). As to conditions: at 0.1 µM.
For test [5] the target is unchanged. As to conditions: at 1 µM.
Test [6] concerns the target MAP kinase-interacting serine/threonine-protein kinase 1 (Homo sapiens) (UniProt Q9BUB5). Particulars: at 0.1 µM.
Test [7] shares this target. As to conditions: at 1 µM.
Test [8] deals with MAP kinase-interacting serine/threonine-protein kinase 2 (Homo sapiens) (UniProt Q9HBH9). Particulars: at 0.1 µM.
The target is the same in test [9]. As to conditions: at 1 µM.
In test [10] the target is Serine/threonine-protein kinase MARK2 (Homo sapiens) (UniProt Q7KZI7). As to conditions: at 0.1 µM.
Test [11] has the same target. Particulars: at 1 µM.
Test [12] concerns the target PAS domain-containing serine/threonine-protein kinase (Homo sapiens) (UniProt Q96RG2). Particulars: at 0.1 µM.
Test [13] has the same target. As to conditions: at 1 µM.
For test [14], the target named is Phosphorylase b kinase gamma catalytic chain, skeletal muscle/heart isoform (Homo sapiens) (UniProt Q16816). As to conditions: at 0.1 µM.
Test [15] shares this target. As to conditions: at 1 µM.
The target in test [16] is T2, Phosphorylase b kinase gamma catalytic chain, liver/testis isoform (Homo sapiens) (UniProt P15735).
T2 sequence (whole entry): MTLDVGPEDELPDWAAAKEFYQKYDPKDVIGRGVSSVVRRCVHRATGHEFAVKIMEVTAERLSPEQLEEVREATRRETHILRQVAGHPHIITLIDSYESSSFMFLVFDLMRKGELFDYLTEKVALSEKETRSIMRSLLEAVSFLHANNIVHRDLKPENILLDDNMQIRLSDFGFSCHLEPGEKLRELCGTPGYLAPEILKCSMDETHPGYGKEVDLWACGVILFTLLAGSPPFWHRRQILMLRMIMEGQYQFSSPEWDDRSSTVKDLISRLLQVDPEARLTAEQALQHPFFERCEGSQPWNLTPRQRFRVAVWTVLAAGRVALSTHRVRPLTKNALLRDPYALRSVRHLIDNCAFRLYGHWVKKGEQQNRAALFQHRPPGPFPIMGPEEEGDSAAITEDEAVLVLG
Particulars: at 0.1 µM.

Test [17] addresses T2, Phosphorylase b kinase gamma catalytic chain, liver/testis isoform (Homo sapiens). As to conditions: at 1 µM.
In test [18] the target is Serine/threonine-protein kinase pim-1 (Homo sapiens) (UniProt P11309). Particulars: at 0.1 µM.
Test [19] has the same target. Particulars: at 1 µM.
In test [20] the target is Serine/threonine-protein kinase pim-2 (Homo sapiens) (UniProt Q9P1W9). Particulars: at 0.1 µM.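 Also: reported value is the mean percent inhibition of PIM2, measured in the GSK PKIS kinase inhibitor set screen.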
Sequence of Serine/threonine-protein kinase pim-2 (Homo sapiens) (Q9P1W9 whole entry, looked up): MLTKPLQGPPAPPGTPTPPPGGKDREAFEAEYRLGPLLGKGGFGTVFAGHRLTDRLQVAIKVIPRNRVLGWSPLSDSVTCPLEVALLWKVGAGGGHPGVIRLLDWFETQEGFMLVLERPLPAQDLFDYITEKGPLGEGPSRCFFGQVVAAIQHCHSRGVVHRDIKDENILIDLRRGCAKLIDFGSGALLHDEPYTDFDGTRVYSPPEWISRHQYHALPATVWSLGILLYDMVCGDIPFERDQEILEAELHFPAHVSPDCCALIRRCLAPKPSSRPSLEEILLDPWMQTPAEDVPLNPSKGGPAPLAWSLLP

Sequence of Maternal embryonic leucine zipper kinase (Homo sapiens) (Q14680 whole entry, looked up): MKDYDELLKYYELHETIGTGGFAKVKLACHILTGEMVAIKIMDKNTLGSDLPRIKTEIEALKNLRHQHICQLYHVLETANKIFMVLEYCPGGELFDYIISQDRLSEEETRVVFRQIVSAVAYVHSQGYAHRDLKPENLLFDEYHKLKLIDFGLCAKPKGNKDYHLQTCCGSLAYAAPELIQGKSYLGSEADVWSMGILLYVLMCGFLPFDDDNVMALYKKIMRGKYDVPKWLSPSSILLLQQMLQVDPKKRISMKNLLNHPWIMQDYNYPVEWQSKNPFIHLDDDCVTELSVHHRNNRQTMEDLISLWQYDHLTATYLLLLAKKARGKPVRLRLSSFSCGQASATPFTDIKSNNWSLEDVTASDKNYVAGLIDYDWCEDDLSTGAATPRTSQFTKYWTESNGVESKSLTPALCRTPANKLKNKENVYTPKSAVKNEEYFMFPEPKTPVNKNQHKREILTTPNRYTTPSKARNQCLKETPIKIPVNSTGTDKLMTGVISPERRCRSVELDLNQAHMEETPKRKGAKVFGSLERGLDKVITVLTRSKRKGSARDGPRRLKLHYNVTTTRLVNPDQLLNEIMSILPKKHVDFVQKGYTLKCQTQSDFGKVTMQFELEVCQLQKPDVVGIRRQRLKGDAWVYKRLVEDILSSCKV
Sequence of Phosphorylase b kinase gamma catalytic chain, skeletal muscle/heart isoform (Homo sapiens) (Q16816 whole entry, looked up, canonical isoform): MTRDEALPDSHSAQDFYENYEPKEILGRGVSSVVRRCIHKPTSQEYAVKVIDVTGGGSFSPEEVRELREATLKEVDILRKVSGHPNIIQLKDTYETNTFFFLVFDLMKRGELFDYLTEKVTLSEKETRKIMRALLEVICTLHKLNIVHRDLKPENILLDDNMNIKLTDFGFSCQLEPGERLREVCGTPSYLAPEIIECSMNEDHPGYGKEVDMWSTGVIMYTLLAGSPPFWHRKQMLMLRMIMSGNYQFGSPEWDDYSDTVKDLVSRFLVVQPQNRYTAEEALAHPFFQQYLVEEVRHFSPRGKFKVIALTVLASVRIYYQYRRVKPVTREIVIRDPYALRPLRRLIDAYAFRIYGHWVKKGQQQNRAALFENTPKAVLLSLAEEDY
Sequence of Serine/threonine-protein kinase MARK2 (Homo sapiens) (Q7KZI7 whole entry): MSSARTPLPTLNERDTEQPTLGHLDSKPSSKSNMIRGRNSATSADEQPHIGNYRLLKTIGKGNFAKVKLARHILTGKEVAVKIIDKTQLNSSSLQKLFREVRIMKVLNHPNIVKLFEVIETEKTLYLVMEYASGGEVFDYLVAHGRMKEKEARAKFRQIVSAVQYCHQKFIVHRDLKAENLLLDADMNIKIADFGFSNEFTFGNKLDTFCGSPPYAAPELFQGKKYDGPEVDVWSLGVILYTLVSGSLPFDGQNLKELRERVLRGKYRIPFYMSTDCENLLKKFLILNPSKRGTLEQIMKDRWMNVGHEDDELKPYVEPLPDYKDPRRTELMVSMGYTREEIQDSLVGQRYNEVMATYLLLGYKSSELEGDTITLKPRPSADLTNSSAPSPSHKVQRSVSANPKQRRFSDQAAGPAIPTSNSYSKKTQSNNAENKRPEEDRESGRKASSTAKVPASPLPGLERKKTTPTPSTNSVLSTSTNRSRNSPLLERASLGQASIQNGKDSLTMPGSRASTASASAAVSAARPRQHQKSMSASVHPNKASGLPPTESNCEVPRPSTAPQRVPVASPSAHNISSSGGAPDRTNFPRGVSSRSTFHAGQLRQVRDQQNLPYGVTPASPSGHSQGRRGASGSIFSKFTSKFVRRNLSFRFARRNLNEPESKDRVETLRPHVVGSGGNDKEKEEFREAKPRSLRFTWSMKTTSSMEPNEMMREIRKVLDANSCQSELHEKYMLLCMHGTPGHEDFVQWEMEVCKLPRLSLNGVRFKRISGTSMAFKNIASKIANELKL
Sequence of PAS domain-containing serine/threonine-protein kinase (Homo sapiens) (Q96RG2 whole entry, the tested form may be a part): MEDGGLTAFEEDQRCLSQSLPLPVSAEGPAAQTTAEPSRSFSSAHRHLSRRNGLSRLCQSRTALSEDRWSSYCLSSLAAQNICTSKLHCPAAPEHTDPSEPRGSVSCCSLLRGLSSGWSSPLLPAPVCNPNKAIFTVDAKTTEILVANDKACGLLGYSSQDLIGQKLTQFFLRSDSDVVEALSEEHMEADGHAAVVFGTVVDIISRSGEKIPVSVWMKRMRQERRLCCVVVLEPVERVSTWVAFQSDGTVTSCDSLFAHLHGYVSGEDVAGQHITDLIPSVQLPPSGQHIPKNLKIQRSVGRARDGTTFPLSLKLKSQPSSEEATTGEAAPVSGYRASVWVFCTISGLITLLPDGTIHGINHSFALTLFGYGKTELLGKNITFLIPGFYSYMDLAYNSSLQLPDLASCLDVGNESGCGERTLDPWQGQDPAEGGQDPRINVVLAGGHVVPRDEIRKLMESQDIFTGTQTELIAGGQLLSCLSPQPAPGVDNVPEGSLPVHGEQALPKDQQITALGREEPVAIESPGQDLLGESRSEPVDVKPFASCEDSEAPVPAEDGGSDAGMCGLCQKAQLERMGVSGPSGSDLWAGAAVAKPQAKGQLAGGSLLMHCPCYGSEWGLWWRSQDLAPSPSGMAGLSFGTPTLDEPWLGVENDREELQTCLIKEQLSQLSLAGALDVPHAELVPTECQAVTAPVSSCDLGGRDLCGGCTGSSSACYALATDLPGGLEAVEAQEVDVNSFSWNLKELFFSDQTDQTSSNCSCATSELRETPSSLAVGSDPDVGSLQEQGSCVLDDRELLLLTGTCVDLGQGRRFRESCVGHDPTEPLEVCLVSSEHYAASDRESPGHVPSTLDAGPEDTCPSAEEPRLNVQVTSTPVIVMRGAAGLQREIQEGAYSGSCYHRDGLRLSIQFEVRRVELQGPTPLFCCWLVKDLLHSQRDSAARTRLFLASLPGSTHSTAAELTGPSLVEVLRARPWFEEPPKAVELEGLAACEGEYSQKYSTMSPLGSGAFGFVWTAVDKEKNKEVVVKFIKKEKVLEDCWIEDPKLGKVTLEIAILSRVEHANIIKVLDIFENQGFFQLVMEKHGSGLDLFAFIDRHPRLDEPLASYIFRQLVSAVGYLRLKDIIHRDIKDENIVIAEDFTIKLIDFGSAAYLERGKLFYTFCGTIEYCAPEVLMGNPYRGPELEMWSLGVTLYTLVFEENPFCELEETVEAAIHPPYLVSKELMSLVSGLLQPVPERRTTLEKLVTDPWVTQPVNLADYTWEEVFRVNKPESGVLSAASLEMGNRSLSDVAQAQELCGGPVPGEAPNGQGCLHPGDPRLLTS
Sequence of MAP kinase-interacting serine/threonine-protein kinase 1 (Homo sapiens) (Q9BUB5 whole entry, looked up): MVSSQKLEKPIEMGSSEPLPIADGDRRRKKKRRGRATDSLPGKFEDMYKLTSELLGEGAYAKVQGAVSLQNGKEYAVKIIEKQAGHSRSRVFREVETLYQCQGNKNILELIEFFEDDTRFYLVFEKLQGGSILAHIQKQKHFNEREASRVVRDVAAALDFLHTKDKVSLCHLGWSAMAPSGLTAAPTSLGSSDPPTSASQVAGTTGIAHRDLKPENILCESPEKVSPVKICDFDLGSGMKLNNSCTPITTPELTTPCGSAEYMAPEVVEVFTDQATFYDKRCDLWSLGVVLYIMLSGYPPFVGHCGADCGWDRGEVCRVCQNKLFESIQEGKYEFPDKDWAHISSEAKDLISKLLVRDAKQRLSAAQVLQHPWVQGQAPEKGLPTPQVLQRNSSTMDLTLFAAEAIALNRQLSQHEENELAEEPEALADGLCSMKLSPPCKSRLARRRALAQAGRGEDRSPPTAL
Sequence of Serine/threonine-protein kinase pim-1 (Homo sapiens) (P11309 whole entry, looked up): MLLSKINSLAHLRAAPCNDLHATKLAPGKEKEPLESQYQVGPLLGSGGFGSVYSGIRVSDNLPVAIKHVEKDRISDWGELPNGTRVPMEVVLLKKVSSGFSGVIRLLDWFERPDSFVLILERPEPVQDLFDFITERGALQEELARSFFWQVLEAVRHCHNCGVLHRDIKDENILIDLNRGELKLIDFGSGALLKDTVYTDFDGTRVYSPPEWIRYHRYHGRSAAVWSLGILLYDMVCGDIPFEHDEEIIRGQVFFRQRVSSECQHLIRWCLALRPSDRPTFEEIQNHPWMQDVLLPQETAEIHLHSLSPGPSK
Sequence of MAP kinase-interacting serine/threonine-protein kinase 2 (Homo sapiens) (Q9HBH9 whole entry, looked up): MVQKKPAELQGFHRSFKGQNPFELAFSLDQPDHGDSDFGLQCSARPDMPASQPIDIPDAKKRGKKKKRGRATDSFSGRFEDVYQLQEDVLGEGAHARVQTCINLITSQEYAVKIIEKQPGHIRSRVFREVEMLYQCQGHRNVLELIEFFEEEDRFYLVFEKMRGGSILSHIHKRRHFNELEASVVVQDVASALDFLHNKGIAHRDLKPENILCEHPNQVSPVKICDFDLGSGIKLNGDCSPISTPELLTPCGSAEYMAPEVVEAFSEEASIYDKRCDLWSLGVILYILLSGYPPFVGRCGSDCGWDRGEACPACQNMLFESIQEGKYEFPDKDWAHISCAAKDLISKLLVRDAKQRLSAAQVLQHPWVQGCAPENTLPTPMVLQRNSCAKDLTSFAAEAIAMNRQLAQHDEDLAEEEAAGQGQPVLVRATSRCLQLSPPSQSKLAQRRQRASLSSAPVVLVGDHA

As usually defined, the inhibition is the drop in the measured response relative to a control, in per cent. For `COc1ccc(-c2nn3ncccc3c2-c2ccnc(Nc3ccc4c(c3)OCCO4)n2)cc1`, the inhibition in test [1] is 1.83%; in test [2], 1.34%; in test [3], 0.93%; in test [4], -1.54%; in [5], 2.58%; in test [6] it was 0.71%. Besides, the inhibition in test [7] is 0.14%; in test [8] it was -0.13%; in test [9], 1.25%; in test [10], -1.35%; in test [11], -0.07%; in test [12], 1.07%. Further, the inhibition was 0.37% in test [13]; 2.6% in test [14]; 6.21% in test [15]; 0.91% in test [16]; 0.83% in [17]; 0.46% in [18]. Also, the results for the inhibition in test [19] and in [20] were -0.36% and 0.54%, respectively.
Regarding `c1ccc(COc2ccc(Nc3ncnc4ccc(-c5ccco5)cc34)cc2)cc1`, the inhibition is 3.2% in test [1]; 0.96% in [2]; 1.77% in [3]; 0.14% in [4]; -3.64% in test [5]; 1.35% in test [6]. Besides, the inhibition in test [7] is 5.5%; in test [8], 2.49%; in test [9], 8.27%; in test [10], -1.72%; in test [11], 1.38%; in [12], 0.95%. In addition, the inhibition is 1.6% in test [13]; 4.05% in [14]; 5.22% in test [15]; 1.07% in test [16]; 2.25% in test [17]; -1.26% in test [18]. Also, the inhibition was found to be 0.42% in test [19] and 0.63% in [20].
For `NC(=O)c1sc(-n2cnc3ccc(C(F)(F)F)cc32)cc1OCc1ccccc1Br`, the inhibition in [1] is 11.5%; in [2] it was 1.2%; in [3] it was 2.56%; in [4], 2.87%; in [5], 7.71%; in [6] it was 2.89%. Also, the inhibition in [7] is 5.77%; in test [8], 1.04%; in [9], 3.71%; in [10], -0.38%; in [11], -0.94%; in test [12] it was -1.22%. The inhibition in [13] is -1.68%; in test [14] it was 4.21%; in test [15], 7.92%; in [16], 5.06%; in [17], 4.43%; in test [18], -0.41%. In addition, the inhibition was 2.03% in [19] and -0.42% in test [20].
Turning to `Fc1cccc(COc2ccc(Nc3ncnc4sc(-c5ccco5)cc34)cc2Cl)c1`, the inhibition in [1] is 4.54%; in test [2], 2.34%; in [3], 3.94%; in test [4] it was 5.07%; in test [5], 1.45%; in test [6], 1.99%. The inhibition was 10.1% in test [7]; -0.22% in test [8]; 15.1% in test [9]; 1.08% in test [10]; 2.25% in test [11]; -0.19% in test [12]. In addition, the inhibition in [13] was 0.63%; in [14], 5.6%; in test [15], 5.83%; in [16], 4.96%; in [17] it was 5.36%; in test [18] it was -0.57%. Also, the inhibition in test [19] turned out to be 0.55%; in [20], 0.56%.
In the case of `Fc1ccc(-c2nn3ccccc3c2-c2ccncc2)cc1`, the inhibition in test [1] is -0.24%; in [2], 0.11%; in [3], -0.34%; in test [4] it was 3.07%; in test [5], 6.94%; in [6], 0.31%. Moreover, the inhibition in test [7] is 3.36%; in test [8] it was -0.39%; in [9], 3.58%; in [10] it was -0.63%; in [11] it was 0.53%; in test [12] it was -0.17%. In addition, the inhibition in test [13] is -0.32%; in test [14], 2.42%; in test [15], 2.09%; in test [16], 0.28%; in test [17], -0.7%; in test [18], -0.39%. Moreover, the inhibition in [19] was 0.04%; in test [20], -0.3%.
As for `Fc1ccc(-c2nn3ncccc3c2-c2ccnc(Nc3ccc4c(c3)OCCO4)n2)cc1`, the inhibition in test [1] is -0.42%; in [2], 2.21%; in test [3] it was 2.65%; in test [4], 3.62%; in [5], 9.58%; in [6] it was 3.01%. Further, the inhibition in test [7] was 4.06%; in test [8], 0.58%; in test [9], -0.01%; in test [10], -1.3%; in test [11], -1.26%; in [12] it was -0.29%. The inhibition in test [13] was -3.15%; in test [14], 4.49%; in test [15], 6.66%; in test [16] it was 4.66%; in test [17], 0.54%; in test [18], 0.37%. Also, the inhibition was determined as 1.21% in test [19] and 0.26% in test [20].
